Among the data in PubChem BioAssay (NCI) are growth values, retold here.

The structures appear in SMILES notation. About 83,000 compounds went through this panel and 20% of them were active in at least one assay; those are over-represented in the sample as a whole.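 Note: values are percent growth. 100 is the growth of untreated cells, values between 100 and 0 indicate rising inhibition; between -100 and 0 indicates cell death.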 Calls of active or inactive are those of the source. How the source made its calls: active means growth percent below 10; inactive means the rest.

This assay has as its system HL-60(TB) leukemia. As to the kind of experiment: NCI-60 one-dose screen, 48 h (100 = growth as untreated, 0 = no growth, -100 = all killed). The following applies: 10 µM unless noted.
As to `CC(=O)C(C)Cc1cc2c(cc1C)C(C)(C)CCC2(C)C` (stereo not given), the growth is 101% (inactive).

On to `O=C(Nc1ccc(Br)c(Cl)c1)c1cc(F)ccc1O`, for which the growth was -33.4% (active). Next, `Cc1nc2sc(C(=O)Nc3cccc4c3OCCO4)c(N)c2cc1C(C)O` (stereo not given): 8.35% (active); `COc1cc(C2=C(c3cn(C)c4ccccc34)COC2=O)cc(OC)c1OC`: -1.28% (active); `CC[C@@H](C(=O)[C@@H](C)[C@@H](O)[C@H](C)[C@@H]1O[C@@H]([C@@H](CC)C(=O)O)CC[C@@H]1C)C1O[C@]2(C=CC(=O)[C@]3(CC[C@@](C)([C@H]4CC[C@](O)(CC)[C@H](C)O4)O3)O2)[C@H](C)C[C@@H]1C` (stereo not given in full): -32.7% (active). For `COC(=O)CC/C(C)=N\Nc1ccc([N+](=O)[O-])cc1`, the growth is 24.5% (inactive). Next, `CC[C@H](Nc1nc(C)nc(N)c1C#N)c1nc2cccc(NCc3ccc(C(=O)NO)cc3)c2c(=O)n1-c1ccccc1`: -30.5% (active); `CC(CCC(=O)O)(NC(=O)c1ccc([N+](=O)[O-])cc1)C(=O)O` (stereo not given): 94.9% (inactive). To `COc1ccc2nc(NC(=O)Nc3c(F)cccc3F)sc2c1` belongs 79.1% (inactive); to `[O-]/[N+](=C\C=C\c1ccccc1)c1ccccc1`, 82.3% (inactive); to `CO[C@H]1C[C@@H]2CC[C@@H](C)[C@@](O)(O2)C(=O)C(=O)N2CCCC[C@H]2C(=O)O[C@H]([C@H](C)C[C@@H]2CC[C@@H](OC(=O)C(C)(CO)CO)[C@H](OC)C2)CC(=O)[C@H](C)/C=C(\C)[C@@H](O)[C@@H](OC)C(=O)[C@H](C)C[C@H](C)\C=C/C=C/C=C/1C`, -11.9% (active). Next, `Clc1ccc2c(c1)C(Br)c1cc(Cl)cc(Cl)c1-2` (stereo not given): 81.3% (inactive).

For `CC(=O)O[C@H]1CC[C@@]2(C)[C@@H](CC[C@@H]3[C@@H]2CC(=O)[C@@]2(C)[C@H]3C[C@@H](C3CCCC3=O)[C@@H]2C(C)=O)C1` (stereo not given in full), the growth was 51.8% (inactive). In the case of `COc1cc(-c2nc3ccccc3[nH]2)ccc1OCC(=O)N=Nc1c(O)[nH]c2ccccc12`, the growth was 79.8% (inactive). To `CCCCCCCCCCCCCOC(=O)c1c(C)[nH]c(/C=C2\N=C(c3ccc[nH]3)C=C2OC)c1C` belongs 9.46% (active); to `CC(CN)[C@@H]1CC[C@]2(CO)CC[C@]3(C)[C@H](CC[C@@H]4[C@@]5(C)CCC(NCCO)C(C)(C)[C@@H]5CC[C@]43C)[C@@H]12` (stereo not given in full), 60% (inactive).

With `Cc1ccc(OCCOCCOCCOc2ccc(C)n(O)c2=S)c(=S)n1O`, the growth is 37.6% (inactive). Next, `CCN1C(=O)N(CC)C2C1NN=c1s/c(=C\c3ccccc3)c(=O)n12` (stereo not given): -45.3% (active). To `COc1cc2c(cc1OCCCCCn1c(-c3ccc(OCc4ccccc4)cc3)nc3cc(N4CCOCC4)ccc31)N=C[C@@H]1CCCN1C2=O` belongs 12.7% (inactive); to `COCCn1cc(-c2nc(-c3cc4cccnc4[nH]3)cs2)c2cc(OC)ccc21`, 55.5% (inactive). Next, `C#Cc1cccc(Nc2nc3cc([N+](=O)[O-])ccc3nc2Nc2ccc(O)cc2)c1`: 4.42% (active); `Cc1cc(N2CCN(c3ccnc4cc(Cl)ccc34)CC2)nc(NC2CCCCC2)n1`: -54.1% (active). As for `CCOC(=O)/C(=C/c1ccc([N+](=O)[O-])cc1)C(=O)c1ccccc1`, the growth is -20.8% (active). For `CCCCCCCCCCCCCCCc1ccc(C(=O)C[n+]2ccccc2)cc1`, the growth was -69.3% (active). To `NCCCN1CCCC1=O` belongs 90.1% (inactive). Next, `Cc1ccc(OCCOCCOCCOCCOCCOc2ccc(C)n(O)c2=S)c(=S)n1O`: -16.5% (active); `Cc1cc(=O)[nH]c(=O)n1Cc1cn(-c2c3ccccc3nc3ccccc23)nn1`: 16.3% (inactive); `COc1ccccc1CNCCCN1C(=O)c2ccc3c4c(ccc(c24)C1=O)C(=O)N(CCCCNCCCN)C3=O`: -34.2% (active). To `Nc1nc(Cl)c2[nH]cnc2n1` belongs 89.5% (inactive); to `CCOC(=O)/C(C#N)=C(\C)CCc1ccccc1`, 239% (inactive); to `COc1cc(-c2ccc(-c3ccc(C(=N)N)nc3)s2)cc(OC)c1OC`, -40.6% (active). Regarding `COC(=O)c1cc2oc(/C=C3/SC(=S)N(N)C3=O)cc2n1Cc1ccccc1`, the growth is 53.7% (inactive). To `Nc1nc(SCc2cccnc2)c2ncn(C3OC(CO)C(O)C3O)c2n1` (stereo not given) belongs 103% (inactive); to `CCOC(=O)C(COS(C)(=O)=O)(COS(C)(=O)=O)C(=O)OCC`, 104% (inactive). To `CN(C)c1ccc(N=Nc2cccc3ccccc23)cc1` belongs 77.4% (inactive); to `COc1cc(NC(C)CCCN2C(=O)c3ccccc3C2=O)c2nc(C)ccc2c1OC` (stereo not given), 69.6% (inactive). To `COc1cc(NCCN(CC(C)C)CC(C)C)c2ncc(C)cc2c1` belongs 88.2% (inactive); to `COc1ccccc1C(=O)Nc1cccc(-c2cc(=O)c3c(OC)c(OC)c(OC)cc3o2)c1`, 57.7% (inactive); to `COc1ccc(C(C)=O)c(OC)c1`, 115% (inactive). On to `CC(=O)O.CN1[CH-]N(Cc2ccc(C#N)cc2)c2ccccc21.[Ag+]`, for which the growth was 102% (inactive).
